Source: PubChem BioAssay (Tox21)
Results filed as inconclusive are left out. Active and inactive are the calls of the source. Unless noted, calls come from the whole dose curve; as a rule, active = well fitted curve in the direction sought with a large enough effect in the repeat runs; inconclusive = weak or mixed curves; inactive = no such curve, though single readings can be large; an effect the other way counts as inactive or inconclusive.

Assays:
[1] = target: Thyrotropin receptor (Homo sapiens) (UniProt P16473); assay: qHTS assay to identify small molecule agonists of the thyroid stimulating hormone receptor (TSHR) signaling pathway (AID 1224843; calls by dose curve; note: nearly all actives have a fitted effect of over 45% in size)
Thyrotropin receptor (Homo sapiens), sequence (P16473 whole entry, looked up): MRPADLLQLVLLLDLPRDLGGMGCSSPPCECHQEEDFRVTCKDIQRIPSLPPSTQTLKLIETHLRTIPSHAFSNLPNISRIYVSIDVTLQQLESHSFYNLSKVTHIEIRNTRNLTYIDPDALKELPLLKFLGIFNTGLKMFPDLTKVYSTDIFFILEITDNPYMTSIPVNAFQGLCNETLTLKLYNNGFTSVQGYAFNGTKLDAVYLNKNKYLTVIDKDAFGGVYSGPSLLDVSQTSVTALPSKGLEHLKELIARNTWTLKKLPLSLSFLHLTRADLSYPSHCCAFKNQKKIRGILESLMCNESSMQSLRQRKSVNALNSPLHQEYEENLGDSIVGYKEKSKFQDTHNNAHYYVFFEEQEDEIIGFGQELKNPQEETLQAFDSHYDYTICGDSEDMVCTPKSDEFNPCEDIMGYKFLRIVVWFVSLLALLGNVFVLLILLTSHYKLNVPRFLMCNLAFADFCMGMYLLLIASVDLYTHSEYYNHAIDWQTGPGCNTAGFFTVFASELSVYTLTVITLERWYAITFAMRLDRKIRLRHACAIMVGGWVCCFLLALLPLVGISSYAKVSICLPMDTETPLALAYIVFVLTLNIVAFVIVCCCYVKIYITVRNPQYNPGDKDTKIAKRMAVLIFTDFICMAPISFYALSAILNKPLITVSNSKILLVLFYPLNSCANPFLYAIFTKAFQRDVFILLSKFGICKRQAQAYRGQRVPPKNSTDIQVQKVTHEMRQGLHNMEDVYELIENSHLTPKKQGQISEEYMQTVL
Procedure, shortened: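 Cell line HEK293 with TSHR; density 800/well. Exposure 30 min RT. Readout HTRF cAMP (cAMP-d2/anti-cAMP-cryptate), 1 h RT before reading.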

[2] = qHTS assay to identify small molecule agonists of the hypoxia (HIF-1) signaling pathway - cell viability counter screen (AID 1224844; calls by dose curve; note: nearly all actives have a fitted effect of over 50% in size)
Procedure, shortened: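 HRE-bla ME-180 cells in medium with 0.5% dialyzed FBS were preincubated 5 hrs at 37C, exposed to compounds for 17 hrs, then viability was read as CellTiter-Glo luminescence after 30 min at room temperature, in the reporter wells.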

[3] = qHTS assay to identify small molecule agonists of H2AX (AID 1224845; active = well fitted activation curve with a large enough effect in the signal ratio in the repeat runs, not every such curve was filed as active; the % refers to the signal ratio)
Procedure, shortened: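 Wild-type CHO-K1 cells plated overnight, then exposed 3 hr at 37C to compounds at 15 concentrations (0.76% DMSO). Lysed, then HTRF anti-pH2AX(S139)-cryptate/anti-H2AX-d2 detection after 24 hr at room temperature; emissions 665 and 620 nm.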

[4] = qHTS assay to identify small molecule agonists of H2AX - cell viability counter screen (AID 1224847; calls by dose curve; note: top concentration of the series differs between compounds; nearly all actives have a fitted effect of over 30% in size)
Procedure, shortened: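 Wild-type CHO-K1 cells (10% FBS medium) were plated overnight at 37C, exposed to compounds at 15 concentrations for 3 hr at 37C (0.76% DMSO final), and viability was read as CellTiter-Glo luminescence after 30 min at room temperature.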

[5] = qHTS RealTime-Glo MT Cell Viability Assay in HepG2 cells - 24 hour (AID 1224867); note: nearly all actives have a fitted effect of over 50% in size
Procedure, shortened: (§1)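 Luminescence read-out: viable HepG2 cells reduce a prosubstrate to a NanoLuc substrate, giving a signal proportional to live cell number. Reads taken at 0, 8, 16, 24, 32 and 40 h of compound exposure at 37 C.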

[6] = qHTS RealTime-Glo MT Cell Viability Assay in HEK293 cells - 32 hour (AID 1224868); note: nearly all actives have a fitted effect of over 50% in size; note: potency is the fitted concentration of half-maximal effect
Procedure, shortened: (§2)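 Nonlytic real-time viability readout: viable cells convert prosubstrate to NanoLuc substrate, giving luminescence proportional to live cell number. HEK293, 600 cells/well, compound added after 5 h, continuous culture at 37 C.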

[7] = A CellTox Green Cytotoxicity Assay to monitor cytotoxicity in HEK293 cells - 0 hour (AID 1224869); note: nearly all actives have a fitted effect of over 50% in size
Procedure, shortened: (§3)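 HEK293 cells premixed with CellTox Green dye were seeded at 600 cells/well and left 5 h at 37 C/5% CO2 before pin transfer of 23 nL compound in DMSO. Fluorescence from dye bound to dead-cell DNA was read during 40 h treatment.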

[8] = qHTS RealTime-Glo MT Cell Viability Assay in HepG2 cells - 40 hour (AID 1224870); note: nearly all actives have a fitted effect of over 50% in size
Procedure, shortened: (§4)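 HepG2 cells mixed with RealTime-Glo MT reagents (NanoLuc plus cell-permeant prosubstrate) were seeded at 600 cells/well, incubated 5 h at 37 C/5% CO2, then pinned with compounds in DMSO; nonlytic luminescence tracked viability during 40 h treatment.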

[9] = A CellTox Green Cytotoxicity Assay to monitor cytotoxicity in HEK293 cells - 40 hour (AID 1224871); note: nearly all actives have a fitted effect of over 45% in size
Procedure, shortened: as §3

[10] = qHTS RealTime-Glo MT Cell Viability Assay in HEK293 cells - 16 hour (AID 1224872); note: nearly all actives have a fitted effect of over 50% in size; note: potency is the fitted concentration of half-maximal effect
Procedure, shortened: as §2

[11] = qHTS RealTime-Glo MT Cell Viability Assay in HepG2 cells - 8 hour (AID 1224873); note: nearly all actives have a fitted effect of over 55% in size
Procedure, shortened: as §4

[12] = qHTS RealTime-Glo MT Cell Viability Assay in HEK293 cells - 40 hour (AID 1224874); conditions: RealTime-Glo luminescence; max response: active compounds read low; note: nearly all actives have a fitted effect of over 50% in size; note: potency is the fitted concentration of half-maximal effect
Procedure, shortened: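 HEK293 cells mixed with RealTime-Glo reagents (NanoLuc plus cell-permeant prosubstrate) at 600 cells/well, preincubated 5 h at 37 C/5% CO2, then given 23 nL compound in DMSO. Nonlytic luminescence from viable cells was read at 0, 8, 16, 24, 32 and 40 h.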

[13] = A CellTox Green Cytotoxicity Assay to monitor cytotoxicity in HEK293 cells - 24 hour (AID 1224875); note: nearly all actives have a fitted effect of over 45% in size
Procedure, shortened: as §3

[14] = A CellTox Green Cytotoxicity Assay to monitor cytotoxicity in HepG2 cells - 16 hour (AID 1224876); note: nearly all actives have a fitted effect of over 45% in size
Procedure, shortened: (§5)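 HepG2 cells were seeded together with the CellTox Green dye at 600 cells/well, left 5 h at 37 C/5% CO2, then given compounds in DMSO. Fluorescence from dye bound to dead-cell DNA was read repeatedly over 40 h of treatment at 37 C.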

[15] = qHTS RealTime-Glo MT Cell Viability Assay in HepG2 cells - 32 hour (AID 1224877); note: nearly all actives have a fitted effect of over 55% in size
Procedure, shortened: as §1

[16] = A CellTox Green Cytotoxicity Assay to monitor cytotoxicity in HepG2 cells - 24 hour (AID 1224878); note: nearly all actives have a fitted effect of over 45% in size
Procedure, shortened: as §5

[17] = A CellTox Green Cytotoxicity Assay to monitor cytotoxicity in HepG2 cells - 40 hour (AID 1224879); note: nearly all actives have a fitted effect of over 40% in size
Procedure, shortened: as §5

[18] = qHTS assay to identify small molecule antagonists of the estrogen related receptor (ERR) signaling pathway from Tox21 library (AID 1224848); note: nearly all actives have a fitted effect of over 50% in size
Procedure, shortened: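 Screening used an ERR reporter line supplied by NTP, exposed for 18 h at 37 C to library compounds delivered in DMSO. Signal was luciferase luminescence developed with ONE-Glo at room temperature for 30 min.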

[19] = qHTS assay to identify small molecule agonists of the estrogen related receptor (ERR) signaling pathway from Tox21 library (AID 1224849; calls by dose curve; note: nearly all actives have a fitted effect of over 15% in size); conditions: ERR reporter cell line, ONE-Glo luciferase, 18 h; at 92.4 µM (top of the series) unless noted
Procedure, shortened: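 ERR reporter cell line (NTP) seeded, rested 6 h at 37 C/5% CO2, then pinned with Tox21 compounds in DMSO. After 18 h at 37 C, ONE-Glo luciferase luminescence was read following 30 min at room temperature.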

[20] = qHTS assay to identify small molecule agonists of the hypoxia (HIF-1) signaling pathway (AID 1224846; active = well fitted activation curve with a large enough effect in the signal ratio in the repeat runs, not every such curve was filed as active; the % refers to the signal ratio)
Procedure, shortened: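 HRE-bla ME-180 cells (beta-lactamase reporter under hypoxia response element) were plated at 2,000 cells/well in medium with 0.5% dialyzed FBS, rested 5 hrs, then given compounds in DMSO for 17 hrs at 37C, 5% CO2. Reporter induction was read with CCF4-AM FRET substrate.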
% is set by controls: 0 for no effect and ±100 for the full control effect.

O=C(O)CCC(=O)c1ccc(-c2ccccc2)cc1
inactive: Potency [1] | Potency [2] | Potency [3] | Potency [4] | Potency [5] | Potency [6] | Potency [7] | Potency [8] | Potency [9] | Potency [10] | Potency [11] | max response [12] 0.573% | Potency [13] | Potency [14] | Potency [15] | Potency [16] | Potency [17]

CC(=O)N[C@@H](Cc1ccc(O)cc1)C(=O)O
inactive: Potency [1] | Potency [2] | Potency [3] | Potency [4] | Potency [18] | activity change, positive = activation [19] 1.4% [at 42.5 µM] | Potency [5] | Potency [6] | Potency [7] | Potency [8] | Potency [10] | Potency [11] | max response [12] 8.17% | Potency [13] | Potency [14] | Potency [15]

C=C(C)c1ccccc1
inactive: Potency [1] | Potency [2] | Potency [3] | Potency [4] | Potency [5] | Potency [6] | Potency [7] | Potency [9] | Potency [10] | Potency [11] | max response [12] 1.05% | Potency [13] | Potency [15] | Potency [17]

Cc1c[nH]c2ccccc12
inactive: Potency [1] | Potency [2] | Potency [3] | Potency [4] | Potency [18] | activity change, positive = activation [19] 0.349% [at 42.5 µM] | Potency [5] | Potency [6] | Potency [7] | Potency [8] | Potency [9] | Potency [10] | Potency [11] | max response [12] 17.2% | Potency [13] | Potency [14] | Potency [15] | Potency [16]

C=CC(=O)O
inactive: Potency [1] | Potency [2] | Potency [3] | Potency [4] | Potency [5] | Potency [6] | Potency [7] | Potency [8] | Potency [9] | Potency [10] | Potency [11] | max response [12] -0.787% | Potency [13] | Potency [14] | Potency [15] | Potency [16] | Potency [17]

Oc1ccc2c(c1)Cc1ccccc1-2
active: Potency [6] 19.5 µM | Potency [10] 21.9 µM | Potency [12] 19.5 µM
inactive: Potency [1] | Potency [2] | Potency [3] | outcome [20] | Potency [18] | Potency [5] | Potency [7] | Potency [8] | Potency [11] | Potency [15]

Nc1c(Cl)cc(Cl)cc1[N+](=O)[O-]
inactive: Potency [1] | Potency [2] | Potency [3] | outcome [20] | Potency [18] | activity change, positive = activation [19] -2% | Potency [5] | Potency [6] | Potency [7] | Potency [8] | Potency [9] | Potency [10] | Potency [11] | max response [12] 7.12% | Potency [15]
